# In PubChem BioAssay (NCI):
# This is part of a sample that, as a whole, favours compounds with a hit. Of some 83,000 tested, about 20% had one in any assay.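 Values shown are percent growth following 48 h exposure of cells in 96-well plates to a single concentration of compound; below 10 was considered active.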 Calls of active or inactive are those of the source.
# Test system: SF-295 CNS
# Assay: NCI-60 one-dose screen, 48 h (100 = growth as untreated, 0 = no growth, -100 = all killed)
# Conditions: 10 µM
row,SMILES,growth
1,CC(C)N(CCOc1cccc(-c2nc3sccn3c2-c2ccnc(S(C)(=O)=O)n2)c1)C(C)C,103% (inactive)
2,O=C(CSc1nnc(-c2ccc(Cl)cc2)o1)Nc1ccc(C(=O)/C=C/c2ccc(Cl)cc2)cc1,101% (inactive)
3,CC[C@@H](C(=O)[C@@H](C)[C@@H](O)[C@H](C)[C@@H]1O[C@@H]([C@@H](CC)C(=O)N(CC)CC)CC[C@@H]1C)C1O[C@]2(C=CC(=O)[C@]3(CC[C@@](C)([C@H]4CC[C@](O)(CC)[C@H](C)O4)O3)O2)[C@H](C)C[C@@H]1C (some centres not stated),4.86% (active)
4,COc1ccc(-c2onc(N)c2-c2cc(OC)c3c(c2)OCO3)cc1,14.3% (inactive)
5,CCN(CC)CCOc1cccc2c1C(=O)c1cccc(OCCN(CC)CC)c1C2=O,32.5% (inactive)
6,COc1cc(/C=C/c2cc(/C=C/c3ccc(O)c(OC)c3)n(C(=O)Nc3ccc(C)cc3)n2)ccc1O,0.531% (active)
7,CCOC(=O)c1cc(C(=O)c2ccc(F)cc2F)n2ccccc12,94.7% (inactive)
8,COc1cc2c(cc1NC(=O)C(Cl)Cl)-c1ccc(NC(=O)C(Cl)Cl)cc1C2,-12.8% (active)
9,COc1ccc(-c2cc(-c3ccccc3)nc(SCCCC(=O)NO)n2)cc1,-39.6% (active)
10,O=S(=O)(Oc1ccc(-c2ccc3sccc3c2)cc1)c1ccc(F)cc1,96.4% (inactive)
11,COc1cc(-c2nn(-c3ccc(NC(=O)NCCCNC(=O)c4ccccc4)cc3)cc2-c2ccncc2)ccc1Cl,0.436% (active)
12,CN(C)CCCOc1ccc(OCCCN(C)C)c2c1C(=O)c1ccccc1C2=O,14.4% (inactive)
